# Out of some 5,500 compounds screened, about 2,000 (36%) were called active. Not shown: some 18% with an inconclusive outcome. The list shows a part of the results. Unmarked numbers belong to inactive results. No stated cut-off is given here; in the data, active means normalized growth mostly below about 0.91 (no sharp cut-off); inconclusive means no clear call, values can overlap the other calls; inactive means mostly above about 0.92.
# Experiment: chemical genetic growth profiling, strain panel (AID 1159580);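 further: tested at 20 µM; growth read once vehicle control cultures reached saturation at 30 °C; 1 = growth at the plate median or of vehicle wells; lower values mean less growth of the strain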
# Details: S. cerevisiae deletion strains, growth OD
# [1] = locus YDR150W, strain NUM1, active compounds read low
# [2] = locus YGR078C, strain PAC10, active compounds read low
# [3] = locus YGR229C, strain SMI1, active compounds read low
# [4] = locus YNL153C, strain GIM3, active compounds read low
# [5] = locus YAR019C, strain CDC15, active compounds read low
# [6] = locus YBL105C, strain PKC1, active compounds read low
# [7] = locus YBR135W, strain CKS1, active compounds read low
# [8] = locus YBR136W, strain MEC1, active compounds read low
# [9] = locus YBR160W, strain CDC28, active compounds read low
# [10] = locus YDL017W, strain CDC7, active compounds read low
# [11] = locus YDL028C, strain MPS1, active compounds read low
# [12] = locus YDL101C, strain DUN1, active compounds read low
# [13] = locus YDL108W, strain KIN28, active compounds read low
# [14] = locus YDL132W, strain cdc53, active compounds read low
# [15] = locus YDL214C, strain PRR2, active compounds read low
# [16] = locus YDR052C, strain DBF4, active compounds read low
# [17] = locus YDR054C, strain cdc34, active compounds read low
# [18] = locus YDR226W, strain ADK1, active compounds read low
# [19] = locus YDR477W, strain SNF1, active compounds read low
# [20] = locus YER123W, strain YCK3, active compounds read low
# [21] = locus YER133W, strain GLC7, active compounds read low
# [22] = locus YFL009W, strain cdc4, active compounds read low
# [23] = locus YFL029C, strain CAK1, active compounds read low
# [24] = locus YFR003C, strain YPI1, active compounds read low
# [25] = locus YFR019W, strain FAB1, active compounds read low
# [26] = locus YFR028C, strain CDC14, active compounds read low
# [27] = locus YGR040W, strain KSS1, active compounds read low
# [28] = locus YGR052W, strain FMP48, active compounds read low
# [29] = locus YGR092W, strain DBF2, active compounds read low
# [30] = locus YHR030C, strain SLT2, active compounds read low
# [31] = locus YHR079C, strain IRE1, active compounds read low
# [32] = locus YHR082C, strain KSP1, active compounds read low
# [33] = locus YHR205W, strain SCH9, active compounds read low
# [34] = locus YIL147C, strain SLN1, active compounds read low
# [35] = locus YJL095W, strain BCK1, active compounds read low
# [36] = locus YJL128C, strain PBS2, active compounds read low
# [37] = locus YJL157C, strain FAR1, active compounds read low
# [38] = locus YJR016C, strain ILV3, active compounds read low
# [39] = locus YJR066W, strain TOR1 (second series), active compounds read low
# [40] = locus YJR066W, strain TOR1, active compounds read low
# [41] = locus YKL048C, strain ELM1, active compounds read low
# [42] = locus YKL067W, strain YNK1, active compounds read low
# [43] = locus YKL101W, strain HSL1, active compounds read low
# [44] = locus YKL193C, strain SDS22, active compounds read low
# [45] = locus YKL203C, strain TOR2, active compounds read low
# [46] = locus YLR113W, strain HOG1, active compounds read low
# [47] = locus YLR133W, strain CKI1, active compounds read low
# [48] = locus YLR403W, strain SFP1, active compounds read low
# [49] = locus YML070W, strain DAK1, active compounds read low
# [50] = locus YMR001C, strain CDC5, active compounds read low
# [51] = locus YMR205C, strain PFK2 (second series), active compounds read low
# [52] = locus YMR277W, strain FCP1, active compounds read low
# [53] = locus YNL006W, strain LST8, active compounds read low
# [54] = locus YNL020C, strain ARK1, active compounds read low
# [55] = locus YNL161W, strain CBK1, active compounds read low
# [56] = locus YNL183C, strain NPR1, active compounds read low
# [57] = locus YNL207W, strain RIO2, active compounds read low
# [58] = locus YNL222W, strain SSU72, active compounds read low
# [59] = locus YNL307C, strain MCK1 (second series), active compounds read low
# [60] = locus YOL078W, strain AVO1, active compounds read low
# [61] = locus YOL136C, strain PFK27, active compounds read low
# [62] = locus YOR061W, strain CKA2, active compounds read low
# [63] = locus YOR119C, strain RIO1, active compounds read low
# [64] = locus YOR231W, strain MKK1, active compounds read low
# [65] = locus YOR329C, strain SCD5, active compounds read low
# [66] = locus YPL031C, strain PHO85, active compounds read low
# [67] = locus YPL153C, strain RAD53, active compounds read low
# [68] = locus YPL204W, strain HRR25, active compounds read low
# [69] = locus YPL209C, strain IPL1, active compounds read low
# [70] = locus YPL256C, strain CLN2, active compounds read low
# [71] = locus YPR025C, strain CCL1, active compounds read low
# [72] = locus YPR106W, strain ISR1, active compounds read low
# [73] = locus YPR111W, strain DBF20, active compounds read low
# [74] = strain NNK1, active compounds read low
# [75] = strain TSCII, active compounds read low
structure (smiles),measurement,setting,value
CCCCC/C=C\C/C=C\C/C=C\C/C=C\CCCC(=O)NCC(=O)O,normalized growth,"locus YAL040C, strain CLN3, active compounds read low",1.02
same,normalized growth,[1],1.03
same,normalized growth,"locus YDR363W, strain ESC2, active compounds read low",1.02
same,normalized growth,"locus YER002W, strain NOP16, active compounds read low",1.02
same,normalized growth,[2],0.985
same,normalized growth,[3],0.963
same,normalized growth,[4],1.07
same,normalized growth,"locus YNL175C, strain NOP13, active compounds read low",0.941
same,normalized growth,"locus YNL197C, strain WHI3, active compounds read low",1.01
same,normalized growth,"locus YNL224C, strain SQS1, active compounds read low",0.979
same,normalized growth,"locus YOR083W, strain WHI5 (second series), active compounds read low",0.962
O=C(NCc1ccc(F)c(Cl)c1)Nc1csc([N+](=O)[O-])c1,normalized growth,[5],0.984
same,normalized growth,[6],0.979
same,normalized growth,[7],0.987
same,normalized growth,[8],0.965
same,normalized growth,[9],0.981
same,normalized growth,[10],0.981
same,normalized growth,[11],0.98
same,normalized growth,[12],0.984
same,normalized growth,[13],0.975
same,normalized growth,[14],0.989
same,normalized growth,[15],0.975
same,normalized growth,[16],0.985
same,normalized growth,[17],0.989
same,normalized growth,[18],0.986
same,normalized growth,[19],0.977
same,normalized growth,[20],0.917
same,normalized growth,[21],0.965
same,normalized growth,[22],0.989
same,normalized growth,[23],0.967
same,normalized growth,[24],0.984
same,normalized growth,[25],0.951
same,normalized growth,[26],0.977
same,normalized growth,[27],0.976
same,normalized growth,[28],1.02
same,normalized growth,[29],0.96
same,normalized growth,[30],0.906
same,normalized growth,[31],0.958
same,normalized growth,[32],0.99
same,normalized growth,[33],0.932
same,normalized growth,[34],0.983
same,normalized growth,[35],0.963
same,normalized growth,[36],0.957
same,normalized growth,[37],0.987
same,normalized growth,[38],0.99
same,normalized growth,[39],0.952
same,normalized growth,[40],0.987
same,normalized growth,[41],0.98
same,normalized growth,[42],0.973
same,normalized growth,[43],0.947
same,normalized growth,[44],0.987
same,normalized growth,[45],1.03
same,normalized growth,[46],0.922
same,normalized growth,[47],0.962
same,normalized growth,[48],0.948
same,normalized growth,[49],0.938
same,normalized growth,[50],0.99
same,normalized growth,[51],0.962
same,normalized growth,[52],0.991
same,normalized growth,[53],0.993
same,normalized growth,[54],0.972
same,normalized growth,[55],0.983
same,normalized growth,[56],0.957
same,normalized growth,[57],0.981
same,normalized growth,[58],0.988
same,normalized growth,[59],0.973
same,normalized growth,[60],0.983
same,normalized growth,[61],0.942
same,normalized growth,[62],0.966
same,normalized growth,[63],1.01
same,normalized growth,[64],0.939
same,normalized growth,[65],0.981
same,normalized growth,[66],0.983
same,normalized growth,[67],0.969
same,normalized growth,[68],0.981
same,normalized growth,[69],0.981
same,normalized growth,[70],0.916
same,normalized growth,[71],0.989
same,normalized growth,[72],0.978
same,normalized growth,[73],0.977
same,normalized growth,[74],0.99
same,normalized growth,[75],0.981
O=C(Nc1ccc(Cl)cc1)c1csc([N+](=O)[O-])c1,normalized growth,[5],0.92
same,normalized growth,[6],0.93
same,normalized growth,[7],0.931
same,normalized growth,[8],0.927
same,normalized growth,[9],0.933
same,normalized growth,[10],0.938
same,normalized growth,[11],0.922
same,normalized growth,[12],0.943
same,normalized growth,[13],0.929
same,normalized growth,[14],0.908
same,normalized growth,[15],0.874
same,normalized growth,[16],0.936
same,normalized growth,[17],0.901
same,normalized growth,[18],0.923
same,normalized growth,[19],0.803
same,normalized growth,[20],0.795
same,normalized growth,[21],0.764
same,normalized growth,[22],0.913
same,normalized growth,[23],0.919
same,normalized growth,[24],0.924
same,normalized growth,[25],0.918
same,normalized growth,[26],0.915
same,normalized growth,[27],0.797
same,normalized growth,[28],0.826
same,normalized growth,[29],0.545
same,normalized growth,[30],0.583 (active)
same,normalized growth,[31],0.764
same,normalized growth,[32],0.891
same,normalized growth,[33],0.786
same,normalized growth,[34],0.923
same,normalized growth,[35],0.697
same,normalized growth,[36],0.935
same,normalized growth,[37],0.827
same,normalized growth,[38],0.926
same,normalized growth,[39],0.752
same,normalized growth,[40],0.759
same,normalized growth,[41],0.874
same,normalized growth,[42],0.894
same,normalized growth,[43],0.894
same,normalized growth,[44],0.92
same,normalized growth,[45],0.857
same,normalized growth,[46],0.596 (active)
same,normalized growth,[47],0.873
same,normalized growth,[48],0.79
same,normalized growth,[49],0.832
same,normalized growth,[50],0.92
same,normalized growth,[51],0.862
same,normalized growth,[52],0.914
same,normalized growth,[53],0.921
same,normalized growth,[54],0.863
same,normalized growth,[55],0.933
same,normalized growth,[56],0.829
same,normalized growth,[57],0.908
same,normalized growth,[58],0.919
same,normalized growth,[59],0.818
same,normalized growth,[60],0.923
same,normalized growth,[61],0.861
same,normalized growth,[62],0.882
same,normalized growth,[63],0.86
same,normalized growth,[64],0.825
same,normalized growth,[65],0.924
same,normalized growth,[66],0.773
same,normalized growth,[67],0.795
same,normalized growth,[68],0.757
same,normalized growth,[69],0.926
same,normalized growth,[70],0.712 (active)
same,normalized growth,[71],0.929
same,normalized growth,[72],0.94
same,normalized growth,[73],0.925
same,normalized growth,[74],0.944
same,normalized growth,[75],0.928
CC(=O)c1csc([N+](=O)[O-])c1,normalized growth,"locus YAL013W, strain DEP1, active compounds read low",1.01
same,normalized growth,"locus YBR229C, strain ROT2, active compounds read low",1.02
same,normalized growth,[12],0.951
same,normalized growth,"locus YDL134C, strain PPH21, active compounds read low",1
same,normalized growth,[1],0.921
same,normalized growth,"locus YEL061C, strain CIN8, active compounds read low",1.02
same,normalized growth,[2],0.975
same,normalized growth,[3],1.01
same,normalized growth,[30],1.08
same,normalized growth,"locus YHR087W, strain rtc3, active compounds read low",1.02
same,normalized growth,"locus YJL187C, strain SWE1, active compounds read low",0.983
same,normalized growth,"locus YJR043C, strain POL32, active compounds read low",1
same,normalized growth,"locus YJR075W, strain HOC1, active compounds read low",0.99
same,normalized growth,"locus YKL190W, strain CNB1, active compounds read low",1.01
same,normalized growth,"locus YLR039C, strain RIC1, active compounds read low",1
same,normalized growth,"locus YLR058C, strain SHM2 (second series), active compounds read low",0.998
same,normalized growth,"locus YLR085C, strain ARP6, active compounds read low",0.89
same,normalized growth,"locus YLR262C, strain YPT6, active compounds read low",0.976
same,normalized growth,"locus YML094W, strain GIM5, active compounds read low",1.02
same,normalized growth,"locus YMR219W, strain ESC1, active compounds read low",0.996
same,normalized growth,"locus YMR263W, strain SAP30, active compounds read low",1.01
same,normalized growth,"locus YMR307W, strain GAS1, active compounds read low",1.03
same,normalized growth,[4],0.947
same,normalized growth,"locus YNL298W, strain CLA4 (second series), active compounds read low",1.02
same,normalized growth,"locus YNL322C, strain KRE1, active compounds read low",1.01
same,normalized growth,"locus YNR030W, strain Alg12, active compounds read low",1.02
same,normalized growth,"locus YPL055C, strain LGE1, active compounds read low",0.996
same,normalized growth,"locus YPL241C, strain CIN2, active compounds read low",1.09
same,normalized growth,"locus YPR135W, strain CTF4, active compounds read low",0.988

# From PubChem BioAssay AID1159580 (chemical genetic matrix, 2015)
